# From PubChem BioAssay (EPA / NIEHS)
# Activity calls are given as the source filed them. How the source made its calls: active means hit-call score of the fitted dose curve at least 0.9, where 1 is the maximum; inactive means score below 0.9.
# Read-out: Human Leukocyte Antigen - DR isotype (HLADR), HLA-DRA (gene 3122)
# Experiment: BSK_3C_HLADR: BioMAP Diversity Plus: 3C Assay for Human Leukocyte Antigen - DR isotype (HLADR) Biomarker Activity (AID 2283019)
# Settings: primary human endothelial cells (HUVEC); actives raise or lower the signal
# Protocol: BSK_3C is a cell-based, multiplexed-readout assay that uses umbilical vein endothelium, a human vascular primary cell, with measurements taken at 24 hours after chemical dosing in a 96-well plate.BSK_3C_HLADR is an assay component measured in the BSK_3C assay. It measures HLA-DR antibody related to regulation of gene expression using ELISA technology.Data from the assay component BSK_3C_HLADR was analyzed into 1 assay endpoint. This assay endpoint, BSK_3C_HLADR, was analyzed with bidirectional fitting relative to DMSO as the negative control and baseline of activity. Using a type of binding reporter, gain or loss-of-signal activity can be used to understand changes in the signaling as they relate to the gene HLA-DRA. Furthermore, this assay endpoint can be referred to as a primary readout, because this assay has produced multiple assay endpoints where this one serves a signaling function. To generalize the intended target to other relatable targets, this assay endpoint is annotated to the cell adhesion molecules intended target family, where the subfamily is MHC Class II.
# The levels of cell surface (or secreted, indicated by the prefix "s") biomarker endpoints were measured by ELISA. Overt cytotoxicity to cells in confluent adherent cultures (all systems other than the BT system) was assessed by measuring total protein levels using sulforhodamine B (SRB) staining in parallel cultures at the time of biomarker measurements, indicated as SRB endpoints. For proliferation assays for adherent cell types, individual cell types are cultured at sub-confluence and relative cell numbers quantified by SRB staining at time points optimized for each system (48 h: 3C and CASM3C systems; 72 h: BT and HDF3CGF systems; 96 h: SAg system). SRB was performed by staining cells with 0.1% SRB after fixation with 10% TCA and reading wells at 560 nm.Viability and proliferation of PBMC (T cells) was quantified by Alamar Blue reduction for the SAg and BT systems. For PBMC viability (referred to as PBMC Cytotoxicity within the assay endpoint names), cells were plated (75,000/well in a 96-well plate) and then chemical samples added for 1 h before addition of activators, SEB and TSST-1 (20 ng/mL final concentration each). Cells were incubated for 90 h. Then, Alamar Blue (20 uL/well) (Invitrogen, Cat DAL1100) was added for 6 h, and the plates were read with a fluorescence microplate reader at 546/580 nm (excitation/emission). For PBMC proliferation, cells were plated and activated as above but incubated for only 16 h prior to addition of Alamar Blue. Plates were read after 6 h.
Compound,outcome,AC50
CC(O)CCO (stereo not given),inactive,
Cc1cc(N=Nc2ccccc2C)ccc1N,,27.5 µM (active)
CCOc1cccc(C2(N3CCN(c4ccccc4)CC3)CCC(C)CC2)c1 (stereo not given),inactive,
CC(C)N(Cc1ccccc1)C(=O)C(C)(C)C,inactive,
CCC(C)c1ccc(O)cc1 (stereo not given),inactive,
Cc1ccc(N=C=O)cc1N=C=O,inactive,
ClC1=C(Cl)[C@]2(Cl)[C@H]3[C@H]([C@@H]4C=C[C@H]3C4)[C@@]1(Cl)C2(Cl)Cl,,24.9 µM (active)
OCCOCCO,inactive,
ClC1=C(Cl)C2(Cl)C3C(Cl)C=CC3C1(Cl)C2(Cl)Cl (stereo not given),,22.7 µM (active)
[Cl-].[Cl-].[Hg+2],,30 µM (active)
COc1cc(C=O)cc2c1[C@H](COC(N)=O)[C@]1(OC(C)=O)ON2C[C@H]2[C@@H]1N2C(C)=O,,15.9 µM (active)
CN(C)[C@@H]1C(=O)C(C(N)=O)=C(O)[C@@]2(O)C(=O)C3=C(O)c4c(O)cccc4[C@@](C)(O)[C@H]3C[C@@H]12,inactive,
CCCCC(CC)COC(=O)c1ccc(C(=O)OCC(CC)CCCC)c(C(=O)OCC(CC)CCCC)c1 (stereo not given),inactive,
COC(=O)c1ccccc1N,inactive,
c1ccc2c(c1)oc1ccccc12,inactive,
Nc1ccc(Oc2ccc(N)cc2)cc1,inactive,
O=[N+]([O-])C(Br)(CO)CO,,16.5 µM (active)
c1ccc(C2CO2)cc1 (stereo not given),inactive,
Nc1ccc([N+](=O)[O-])cc1,inactive,
C[C@]12C=CC3=C4CCC(=O)C=C4CC[C@H]3[C@@H]1CC[C@@H]2O,,20 µM (active)

Compound,outcome,AC50
Oc1ccccc1Cl,inactive,
CC(C)(OOC(C)(C)c1ccccc1)c1ccccc1,,24.6 µM (active)
Nc1ccc(Cc2ccc(N)cc2)cc1,inactive,
[O-][Cl+]O,inactive,
Clc1ccccc1Cl,inactive,
Brc1ccc(Oc2ccccc2)cc1,inactive,
CCCCCOC(=O)c1ccccc1C(=O)OCCCCC,,20 µM (active)
O=C1CCCO1,inactive,
CN(C)C(=O)Nc1ccc(Cl)cc1,inactive,
OCCCl,inactive,
CCN(CC)N=O,inactive,
C1=Cc2cccc3cccc1c23,inactive,
CCCCCCCCOC(=O)c1ccc(C(=O)OCCCCCCCC)c(C(=O)OCCCCCCCC)c1,inactive,
CCCCCCCCn1sccc1=O,,5.11 µM (active)
Clc1ccc(C(c2ccc(Cl)cc2)C(Cl)(Cl)Cl)cc1,,25.8 µM (active)
O=C(O)C1C2CCC(O2)C1C(=O)O (stereo not given),inactive,
[As]#[In],inactive,
ClCCOCCCl,inactive,
O=C(N[C@H](c1ccccc1)[C@@H]1CN2CCC1CC2)c1c(Cl)ccc(C(F)(F)F)c1Cl,inactive,
Oc1ccc2ccc3cccc4ccc1c2c34,,26.6 µM (active)
